# Reference: the supplement of paper PMC10849652
# Targets with a hit are over-represented here; the source holds about 7,900 in all. About 0.6% of all pairs of compound and target were hits. Values without a mark were called inactive.
# How the values were obtained:
# Experiment in all cases: log2 fold change, soluble protein after heating vs DMSO (PISA); higher = thermal stabilisation; K562 cells, 10 uM, 30 min; active = over 0.2 and 3.5 SD of the protein, either way, in both replicates (recomputed)
# [1] = compound: COC1=CC=C(C=C1)CN2C=CC3=C2C=C(C=C3)C(=O)NO
# Method in brief: (§1)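 Aliquots of K562 cells (2×10^6 cells/mL) treated with 10 μM compound for 30 min were heated for 3 min over 48°C-58°C. After pooling and extraction in PBS with 0.5% NP-40 at 4°C, soluble protein from a 21,000xg, 90 min spin was quantified by TMTpro 16plex LC-MS/MS with channel sums equalised. Thermal stability is expressed against control samples, from duplicates, as a log2 fold change.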
# [2] = compound: CON(C)C(=O)N1N=C(c2cc(F)ccc2F)S[C@@]1(CCCN)c1ccccc1 [filanesib]
# Method in brief: as §1
# [3] = compound: CO[C@H]1C[C@@H]2CC[C@@H](C)[C@@](O)(O2)C(=O)C(=O)N2CCCC[C@H]2C(=O)O[C@H]([C@H](C)C[C@@H]2CC[C@H](n3cnnn3)[C@H](OC)C2)CC(=O)[C@H](C)/C=C(\C)[C@@H](O)[C@@H](OC)C(=O)[C@H](C)C[C@H](C)/C=C/C=C/C=C/1C [zotarolimus]
# Method in brief: as §1
# [4] = compound: COc1cc(C(=O)O)ccc1NC(=O)[C@@H]1N[C@@H](CC(C)(C)C)[C@](C#N)(c2ccc(Cl)cc2F)[C@H]1c1cccc(Cl)c1F [idasanutlin]
# Method in brief: as §1
# [5] = compound: COc1cc(Nc2ncc3c(n2)-c2ccc(Cl)cc2C(c2c(F)cccc2OC)=NC3)ccc1C(=O)O [alisertib]
# Method in brief: as §1
# [6] = compound: COc1cc2nc(-c3cc(F)ccc3O)nc(N[C@@H]3CNC[C@H]3C(C)(C)O)c2cc1OC
# Method in brief: as §1
# [7] = compound: COc1cc2ncnc(Nc3ccc(F)c(Cl)c3)c2cc1OCCCN1CCOCC1 [gefitinib]
# Method in brief: as §1
# [8] = compound: COc1cccc2cc(-c3nc([C@H]4CC[C@H](C(=O)O)CC4)n4ncnc(N)c34)[nH]c12
# Method in brief: as §1
# [9] = compound: CS(=O)(=O)CCNCc1ccc(-c2ccc3ncnc(Nc4ccc(OCc5cccc(F)c5)c(Cl)c4)c3c2)o1 [lapatinib]
# Method in brief: as §1
# [10] = compound: CS(=O)(=O)N1CCN(Cc2cc3nc(-c4cccc5[nH]ncc45)nc(N4CCOCC4)c3s2)CC1 [pictilisib]
# Method in brief: as §1
# Sequence of UniProt P23368 (P23368 whole entry, looked up): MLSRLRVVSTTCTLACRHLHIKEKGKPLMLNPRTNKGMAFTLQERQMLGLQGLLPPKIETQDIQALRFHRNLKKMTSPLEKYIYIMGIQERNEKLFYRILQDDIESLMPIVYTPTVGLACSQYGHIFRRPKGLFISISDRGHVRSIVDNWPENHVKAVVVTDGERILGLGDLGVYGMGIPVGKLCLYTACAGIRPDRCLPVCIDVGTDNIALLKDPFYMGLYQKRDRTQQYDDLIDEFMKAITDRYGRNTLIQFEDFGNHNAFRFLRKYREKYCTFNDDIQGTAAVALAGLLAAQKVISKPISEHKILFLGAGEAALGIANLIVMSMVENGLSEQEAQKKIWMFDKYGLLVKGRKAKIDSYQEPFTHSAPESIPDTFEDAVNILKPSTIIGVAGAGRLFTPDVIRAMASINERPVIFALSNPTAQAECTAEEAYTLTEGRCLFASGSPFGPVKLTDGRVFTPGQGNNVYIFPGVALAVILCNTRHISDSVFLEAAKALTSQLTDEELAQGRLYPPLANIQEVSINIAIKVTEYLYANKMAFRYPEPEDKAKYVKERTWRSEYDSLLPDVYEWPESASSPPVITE
# Sequence of UniProt P49006 (P49006 whole entry, looked up): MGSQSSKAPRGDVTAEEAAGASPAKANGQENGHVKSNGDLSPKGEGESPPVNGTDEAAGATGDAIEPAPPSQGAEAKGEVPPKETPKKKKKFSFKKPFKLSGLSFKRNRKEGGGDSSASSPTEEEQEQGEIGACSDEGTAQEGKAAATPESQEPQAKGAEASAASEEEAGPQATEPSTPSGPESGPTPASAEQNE
# Sequence of UniProt Q9H0B6 (Q9H0B6 whole entry, looked up): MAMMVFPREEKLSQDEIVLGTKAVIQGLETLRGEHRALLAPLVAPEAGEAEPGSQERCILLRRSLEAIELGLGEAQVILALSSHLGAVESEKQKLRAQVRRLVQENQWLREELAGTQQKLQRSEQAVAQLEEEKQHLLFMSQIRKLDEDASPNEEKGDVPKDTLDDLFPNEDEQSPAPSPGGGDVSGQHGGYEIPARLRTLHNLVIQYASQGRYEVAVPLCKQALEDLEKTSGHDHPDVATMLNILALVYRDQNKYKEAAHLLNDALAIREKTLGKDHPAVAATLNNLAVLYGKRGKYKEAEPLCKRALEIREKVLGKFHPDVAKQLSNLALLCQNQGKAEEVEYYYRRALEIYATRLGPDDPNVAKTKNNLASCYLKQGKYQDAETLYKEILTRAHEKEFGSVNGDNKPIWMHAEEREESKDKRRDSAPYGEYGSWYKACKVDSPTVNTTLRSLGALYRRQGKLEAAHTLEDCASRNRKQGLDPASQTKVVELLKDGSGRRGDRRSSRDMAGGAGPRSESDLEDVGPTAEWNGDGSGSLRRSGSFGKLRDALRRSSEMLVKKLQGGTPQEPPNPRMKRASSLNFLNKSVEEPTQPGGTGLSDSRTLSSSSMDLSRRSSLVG
# Sequence of UniProt Q16539 (Q16539 whole entry, looked up): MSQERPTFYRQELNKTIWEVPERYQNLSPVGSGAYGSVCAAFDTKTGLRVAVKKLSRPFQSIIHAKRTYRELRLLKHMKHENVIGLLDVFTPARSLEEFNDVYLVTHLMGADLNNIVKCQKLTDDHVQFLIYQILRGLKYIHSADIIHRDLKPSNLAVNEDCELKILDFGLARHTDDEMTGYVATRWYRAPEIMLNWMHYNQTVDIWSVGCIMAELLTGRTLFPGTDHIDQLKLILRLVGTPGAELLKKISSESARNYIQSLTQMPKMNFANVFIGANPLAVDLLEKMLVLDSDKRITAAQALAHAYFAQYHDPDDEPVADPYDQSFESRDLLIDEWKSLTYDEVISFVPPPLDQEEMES
# Sequence of UniProt P52294 (P52294 whole entry, looked up): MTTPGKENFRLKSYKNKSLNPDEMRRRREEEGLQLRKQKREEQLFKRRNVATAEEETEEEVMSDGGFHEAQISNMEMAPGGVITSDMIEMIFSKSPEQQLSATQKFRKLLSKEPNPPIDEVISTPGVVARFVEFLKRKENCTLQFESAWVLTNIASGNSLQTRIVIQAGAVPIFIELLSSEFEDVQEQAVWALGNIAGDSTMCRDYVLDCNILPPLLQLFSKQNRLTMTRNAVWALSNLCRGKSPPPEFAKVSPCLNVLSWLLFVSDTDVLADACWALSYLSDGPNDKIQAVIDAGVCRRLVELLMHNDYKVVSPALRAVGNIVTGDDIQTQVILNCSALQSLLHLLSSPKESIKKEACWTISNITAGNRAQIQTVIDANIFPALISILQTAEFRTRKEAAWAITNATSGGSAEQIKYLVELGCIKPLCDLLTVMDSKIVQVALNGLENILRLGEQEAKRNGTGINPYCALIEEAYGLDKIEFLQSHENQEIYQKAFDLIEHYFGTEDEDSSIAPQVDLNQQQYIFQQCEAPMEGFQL
# Sequence of UniProt P14174 (P14174 whole entry, looked up): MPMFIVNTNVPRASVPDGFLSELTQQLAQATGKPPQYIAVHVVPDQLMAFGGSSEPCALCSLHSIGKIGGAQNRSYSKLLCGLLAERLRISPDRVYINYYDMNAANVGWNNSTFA
# Sequence of UniProt O95232 (O95232 whole entry, looked up): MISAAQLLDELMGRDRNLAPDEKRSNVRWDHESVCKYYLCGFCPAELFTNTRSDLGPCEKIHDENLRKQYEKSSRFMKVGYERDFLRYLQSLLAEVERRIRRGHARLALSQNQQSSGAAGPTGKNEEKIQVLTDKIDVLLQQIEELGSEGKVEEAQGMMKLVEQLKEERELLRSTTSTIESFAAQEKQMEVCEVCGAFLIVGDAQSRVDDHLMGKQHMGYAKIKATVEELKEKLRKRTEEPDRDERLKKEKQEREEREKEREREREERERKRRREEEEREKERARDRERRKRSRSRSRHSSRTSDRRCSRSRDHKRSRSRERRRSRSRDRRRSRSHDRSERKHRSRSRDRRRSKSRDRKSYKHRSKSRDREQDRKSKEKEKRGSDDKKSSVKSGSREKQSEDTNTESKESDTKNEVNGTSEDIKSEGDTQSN
# Sequence of UniProt Q86X29 (Q86X29 whole entry, looked up): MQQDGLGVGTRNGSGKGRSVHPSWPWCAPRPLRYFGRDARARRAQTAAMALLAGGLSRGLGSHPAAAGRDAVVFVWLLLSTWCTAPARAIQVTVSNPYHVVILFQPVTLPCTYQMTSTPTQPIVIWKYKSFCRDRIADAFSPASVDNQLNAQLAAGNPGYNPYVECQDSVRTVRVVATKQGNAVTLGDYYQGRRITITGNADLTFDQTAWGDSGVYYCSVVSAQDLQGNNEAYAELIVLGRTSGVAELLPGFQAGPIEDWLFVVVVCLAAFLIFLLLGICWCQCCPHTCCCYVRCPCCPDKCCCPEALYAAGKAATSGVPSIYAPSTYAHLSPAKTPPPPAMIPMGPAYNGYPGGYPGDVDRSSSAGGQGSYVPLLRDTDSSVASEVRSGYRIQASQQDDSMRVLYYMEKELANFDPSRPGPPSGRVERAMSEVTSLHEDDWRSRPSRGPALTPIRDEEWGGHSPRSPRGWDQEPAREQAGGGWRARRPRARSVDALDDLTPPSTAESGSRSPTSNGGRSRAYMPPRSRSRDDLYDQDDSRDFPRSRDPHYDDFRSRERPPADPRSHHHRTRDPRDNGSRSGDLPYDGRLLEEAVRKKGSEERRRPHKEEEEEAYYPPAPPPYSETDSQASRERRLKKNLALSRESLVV
# Sequence of UniProt A1L0T0 (A1L0T0 whole entry, looked up): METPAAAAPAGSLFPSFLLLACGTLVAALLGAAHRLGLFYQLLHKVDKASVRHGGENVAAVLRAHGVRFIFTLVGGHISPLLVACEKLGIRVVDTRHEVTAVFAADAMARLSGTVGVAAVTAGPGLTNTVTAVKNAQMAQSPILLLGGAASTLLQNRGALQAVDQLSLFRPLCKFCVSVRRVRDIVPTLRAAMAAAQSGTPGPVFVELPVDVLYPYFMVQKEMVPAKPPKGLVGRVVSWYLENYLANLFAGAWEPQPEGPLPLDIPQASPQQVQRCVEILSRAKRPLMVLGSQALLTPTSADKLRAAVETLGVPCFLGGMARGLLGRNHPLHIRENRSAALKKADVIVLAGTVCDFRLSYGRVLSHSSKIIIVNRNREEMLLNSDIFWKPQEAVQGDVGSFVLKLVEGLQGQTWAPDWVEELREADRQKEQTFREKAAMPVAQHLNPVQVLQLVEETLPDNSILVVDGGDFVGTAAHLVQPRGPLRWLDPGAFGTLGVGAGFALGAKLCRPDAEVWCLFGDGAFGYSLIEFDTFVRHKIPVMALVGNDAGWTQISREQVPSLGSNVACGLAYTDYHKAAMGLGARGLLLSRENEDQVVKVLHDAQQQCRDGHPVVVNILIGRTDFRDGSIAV
# Sequence of UniProt Q6P1A2 (Q6P1A2 whole entry, looked up): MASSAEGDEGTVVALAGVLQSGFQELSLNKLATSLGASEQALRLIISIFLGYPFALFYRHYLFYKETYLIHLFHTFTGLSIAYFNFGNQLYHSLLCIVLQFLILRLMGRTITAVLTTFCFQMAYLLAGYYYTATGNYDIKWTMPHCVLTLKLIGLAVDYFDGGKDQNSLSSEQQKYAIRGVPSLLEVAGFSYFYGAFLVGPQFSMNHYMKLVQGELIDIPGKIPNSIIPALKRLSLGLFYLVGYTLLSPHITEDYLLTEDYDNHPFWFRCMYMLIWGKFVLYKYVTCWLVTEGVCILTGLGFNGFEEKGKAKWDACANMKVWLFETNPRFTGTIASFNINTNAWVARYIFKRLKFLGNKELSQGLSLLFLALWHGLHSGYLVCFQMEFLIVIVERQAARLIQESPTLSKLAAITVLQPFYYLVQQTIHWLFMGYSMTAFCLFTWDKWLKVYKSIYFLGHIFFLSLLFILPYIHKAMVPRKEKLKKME
# Sequence of UniProt Q9GZY8 (Q9GZY8 whole entry, looked up): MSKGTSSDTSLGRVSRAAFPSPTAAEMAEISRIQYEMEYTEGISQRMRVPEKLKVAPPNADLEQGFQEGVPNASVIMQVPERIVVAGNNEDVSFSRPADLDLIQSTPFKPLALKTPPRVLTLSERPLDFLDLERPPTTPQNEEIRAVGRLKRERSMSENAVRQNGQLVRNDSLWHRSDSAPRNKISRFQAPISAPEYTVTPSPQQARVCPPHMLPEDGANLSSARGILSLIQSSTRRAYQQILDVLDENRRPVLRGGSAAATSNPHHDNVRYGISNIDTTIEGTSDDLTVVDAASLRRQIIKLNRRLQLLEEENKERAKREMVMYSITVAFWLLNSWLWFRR
Target,log2 fold change [1],log2 fold change [2],log2 fold change [3],log2 fold change [4],log2 fold change [5],log2 fold change [6],log2 fold change [7],log2 fold change [8],log2 fold change [9],log2 fold change [10]
LIAS (UniProt O43766),-0.131,-0.049,-0.097,-0.032,-0.041,0.132,0.014,0.036,-0.051,0.078
KDM5D isoform 3 (UniProt Q9BY66),-0.592 (active),0.073,-0.053,-0.058,-0.044,0.045,-0.021,-0.072,-0.047,0.049
LUC7L3 (UniProt O95232),0.106,0.083,0.003,0.031,-0.009,0.021,-0.04,0.011,0.045,0.011
MAGEA9 (UniProt P43362),-0.246,0.003,0.015,0.087,0.057,0.024,0.034,0.033,-0.018,-0.018
KEAP1 (UniProt Q14145),0.005,0.028,0.036,-0.019,-0.018,0.005,0.03,-0.066,0.007,-0.02
ME2 (UniProt P23368),-0.037,0.012,-0.052,0.196,0.002,0.076,0.023,-0.046,-0.003,0.056
MIF (UniProt P14174),0.027,0.024,0.029,0.043,0.043,-0.082,0.082,-0.043,-0.034,-0.141
LSR (UniProt Q86X29),0.107,0.116,-0.011,-0.022,-0.122,0.027,0.021,0.033,-0.056,0.121
IPO11 isoform 2 (UniProt Q9UI26),0.036,-0.045,0.002,-0.087,-0.023,-0.006,-0.049,0.04,0.005,0.028
KHDC4 (UniProt Q7Z7F0),0.14,-0.025,0.035,-0.043,-0.003,0.025,0.015,-0.026,-0.025,-0.028
KLC2 (UniProt Q9H0B6),0.06,-0.038,-0.028,-0.065,-0.047,-0.133,0.017,0,-0.005,0.083
KIF3A (UniProt Q9Y496),0.219,-0.091,-0.004,0.056,-0.027,0.137,-0.129,0,-0.063,0.146
LMF2 (UniProt Q9BU23),-0.041,-0.011,-0.027,-0.02,-0.025,-0.014,0.013,-0.021,0.062,-0.095
KIF21A isoform 4 (UniProt Q7Z4S6),0.014,0.028,0.051,0.07,0.051,0.163,-0.028,-0.126,0.001,0.037
LPCAT3 (UniProt Q6P1A2),-0.067,-0.352 (active),-0.065,-0.086,-0.055,-0.117,-0.024,-0.017,0.172,-0.011
LMNB2 (UniProt Q03252),-0.023,0.1,-0.064,0.099,0.004,-0.005,-0.001,0.069,0.059,0.03
KPNA1 (UniProt P52294),-0.115,0.072,0.065,0.019,0.078,0.083,0.011,-0.042,0.01,0.094
MFF (UniProt Q9GZY8),0.038,0.075,-0.022,0.053,0.024,-0.141,0.012,0.128,-0.061,0.103
KIF2C (UniProt Q99661),0.063,-0.033,0.001,-0.046,-0.008,0.09,0.006,-0.081,-0.048,0.008
MAPK14 (UniProt Q16539),0.024,-0.055,0.059,-0.361,-0.014,0.014,0.796 (active),0.303,-0.002,-0.05
MEAK7 (UniProt Q6P9B6),-0.046,-0.109,-0.002,-0.013,-0.012,-0.101,-0.142,-0.055,0.087,-0.063
LTV1 (UniProt Q96GA3),-0.019,0.17,0.067,0.133,-0.06,0.022,-0.097,-0.095,0.05,0
LTO1 (UniProt Q8WV07),-0.06,-0.06,0.062,-0.093,0.118,0.036,0.017,-0.001,-0.016,0.038
LYN (UniProt P07948),-0.074,0.021,0.07,-0.01,0.002,0.259,-0.036,0.081,0.011,0.112
KIF1B isoform 4 (UniProt O60333),0.008,-0.128,0.024,-0.006,-0.044,-0.014,-0.004,-0.04,0.013,0.037
ITIH4 (UniProt Q14624),0.252,-0.174,-0.896 (active),0.184,-0.047,-0.146,-0.093,0.277,-0.034,-0.241
MED16 (UniProt Q9Y2X0),-0.032,0.062,-0.029,0.144,-0.024,-0.063,0.016,0.005,0.064,0.011
MIEN1 (UniProt Q9BRT3),-0.084,0.085,0.015,-0.009,0.034,0.061,0.027,0.001,-0.016,0.001
MARCKSL1 (UniProt P49006),-0.074,0.002,-0.033,-0.011,-0.093,0.073,-0.027,0.028,-0.061,0.026
ILVBL (UniProt A1L0T0),-0.008,0.006,0.072,-0.106,-0.088,-0.001,0.075,0.082,-0.011,0.031
